# Assay outcomes from PubChem BioAssay.
# Fluor 339 460: intrinsic fluorescence of library compounds, ex339/em460 – biochemical, MLSMR library, data from DPM-DC assay, artefact control, profiling panel | compound autofluorescence, ex339/em460 nm, NADH buffer; hits give high values; 1 = no-compound wells, NADH background | fluorescence fold increase at 10 µM | 65,000 tested, 5.5% active | AID 709, 2007;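 active means at 10 µM, mean starting fluorescence two-fold or more over control wells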;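 further: signal is the first read of a kinetic run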
# MK inhibit: S. pneumoniae MK inhibitors, primary screen, biochemical, PK/LDH-coupled NADH absorbance. purified MK, PK/LDH-coupled NADH absorbance 340 nm. 65,000 tested, 0.48% active. inhibition, % at 10 µM;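 active means ranked among the strongest by inhibition in the single 10 µM screen, a fixed top-ranked set picked for dose follow-up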
# Abs 340nm: compound light absorbance at 340 nm, profiling panel, artefact control, biochemical, MLSMR library, data from PS, PMK, MK assays; fold change at 10 µM; 65,000 tested, under 10 active; compound absorbance at 340 nm, fold over control;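 active means at 10 µM dose, initial 340 nm absorbance at least 2 fold that of control wells; inactive means change under 2 fold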;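 further: initial absorbance extrapolated from kinetic A340 decline of NADH oxidation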
# NADH enzymes: inhibitors of PK/LDH coupling enzymes, profiling panel, artefact control, biochemical, MLSMR library | coupled PK/LDH NADH assays, four targets | IC50, µM (doses to about 10 µM), for inactives: top-dose inhibition | AID 774, 2007 | 65,000 tested, 0.02% active;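 active means single-dose screening hits from any of four coupled enzyme assays that gave an IC50 when retested across doses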;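 further: the DPM-DC format reads NADH fluorescence rather than 340 nm absorbance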
# PMK inhibit: S. pneumoniae PMK inhibitors, primary screen, biochemical, mevalonate pathway, pilot trial included. purified PMK, PK/LDH-coupled NADH absorbance 340 nm. 65,000 tested, 0.49% active. phosphomevalonate kinase (Streptococcus pneumoniae D39). inhibition, % at 10 µM;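 active means top-ranked compounds by inhibition in the single 10 µM screen, taking a fixed number of the strongest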;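 further: 0% = full reaction with DMSO carrier and 100% = background rate without enzyme reaction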
# DPM-DC inhibit: S. pneumoniae DPM-DC inhibitors, primary screen, biochemical, PK/LDH-coupled NADH fluorescence | calls only at 10 µM | 65,000 tested, 0.49% active | purified DPM-DC;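 active means the 320 compounds with the highest percent inhibition in the single-dose primary screen, excluding strongly autofluorescent ones, cut at about 32% in these data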;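 further: kinetic rate of NADH fluorescence loss reporting ADP formed by the decarboxylase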
# Numbers without * were called inactive; i = inactive; x = no result given; + = active, no number; [ ] = remark or other dose. Compounds with a hit are over-represented: about 6.5% of the library has one in this group of screens.
SMILES,Fluor 339 460,MK inhibit,Abs 340nm,NADH enzymes,PMK inhibit,DPM-DC inhibit
Cc1ccc(CNC(=O)c2cc3c(=O)n4cccc(C)c4nc3n(CC3CCCO3)c2=N)cc1 (centres undefined),3.95*,10.0,1.02,5.0%,0.0,x
CCOC(=O)C(C)Sc1nc(-c2ccco2)cc(C(F)(F)F)c1C#N (centres undefined),2.82*,12.0,1.09,8.0%,11.0,i
CCOC(=O)N1CCN(C(=O)CCc2c(C)nc3nc(C)nn3c2C)CC1,1.08,5.0,0.98,5.0%,10.0,i
COc1ccc(-c2[nH]nc3oc(=O)cc(C)c23)cc1,2.19*,7.0,1.04,5.0%,3.0,x
O=C1OCCC1Sc1nc2cc(Cl)ccc2s1 (centres undefined),1.08,5.0,0.99,5.0%,10.0,i
COc1ccc2[nH]c(C)c(CN3CCCCC3)c(=O)c2c1,2.76*,8.0,1.02,8.0%,14.0,i
CCN(CC)CCN(Cc1cc2cc3c(cc2[nH]c1=O)OCCO3)C(=O)NC1CCCCC1,3.81*,8.0,1.08,12.0%,16.0,x
Nc1c(S(=O)(=O)c2cccc(Cl)c2)c2nc3ccccc3nc2n1/N=C/c1ccc(O)c(O)c1,1.44,5.0,1.23,8.0%,12.0,i
COc1ccc2oc(=O)c(C(=O)NCC3CCCO3)cc2c1 (centres undefined),5.11*,9.0,1.03,8.0%,7.0,x
Cc1cc(C)c2cc(CN(CC3CCCO3)C(=O)NC3CCCCC3)c(=O)[nH]c2c1 (centres undefined),1.37,1.0,1.04,5.0%,16.0,i
N#Cc1c(N)nc(SCC(=O)NCCc2ccccc2)c(C#N)c1-c1cccs1,2.31*,7.0,1.09,4.0%,0.0,x
N=c1n(CCN2CCOCC2)c2ccccc2n1CC(=O)c1ccc(Cl)c(Cl)c1,1.06,2.0,0.98,9.0%,26.0*,i
Cc1cc(-c2ccccc2)c(C#N)c(N)n1,2.41*,10.0,1.02,4.0%,8.0,x
O=C(Cn1c(=O)oc2ccccc21)N1CCCCC1,1.1,8.0,1.02,3.0%,0.0,i
Cc1ccc(S(=O)(=O)N2CCC(C(=O)Nc3ccccc3N3CCCCC3)CC2)cc1,1.04,0.0,0.99,4.0%,11.0,i
Cc1cccn2c(N)c(-c3ccccc3)nc12,2.11*,0.0,1.1,6.0%,12.0,x
COc1cc(NC(=O)c2cc3c(=O)n(C)c4ccccc4c3n2C)cc(OC)c1OC,2.03*,8.0,1.07,4.0%,0.0,x
Cc1ccc(S(=O)(=O)c2cc3c(=O)n4ccccc4nc3n(CC3CCCO3)c2=N)cc1 (centres undefined),1.31,5.0,1.01,12.0%,6.0,i
COc1cc(OC)c(NC2=NCCCCC2)cc1Cl,1.09,0.0,1.02,3.0%,7.0,i
CCN1C2=C(C(=O)CCC2)C(c2ccc(O)c(Br)c2)C2=C1CCCC2=O,2.07*,6.0,1.05,5.0%,4.0,x
COc1ccc(-c2cc(-c3cccs3)c(C#N)c(SCC(=O)NCc3ccco3)n2)cc1,2.51*,8.0,1.04,10.0%,4.0,i
CCCCn1c(SCC(=O)NCc2cccs2)nc2c1c(=O)n(C)c(=O)n2C,1.1,7.0,1.02,4.0%,6.0,i
Cc1ccc(-c2cn3c(=S)[nH]nc3s2)cc1,1.02,99.0*,1.1,46.0%,16.0,i
CC(C)(C)n1nnnc1C(c1cccs1)N1CCCc2ccccc21 (centres undefined),1.04,7.0,0.97,7.0%,12.0,i
Cc1cc(N)n2ncc(-c3cccc(Br)c3)c2n1,2.19*,10.0,1.05,11.0%,11.0,x
SMILES,Fluor 339 460,MK inhibit,Abs 340nm,NADH enzymes,PMK inhibit,DPM-DC inhibit
c1nc(NCC2CCCO2)c2[nH]cnc2n1 (centres undefined),1.05,6.0,0.99,6.0%,13.0,i
CCOC(=O)c1sc2nc(NC(=O)C3CC3)sc2c1C,2.01*,3.0,1.11,8.0%,0.0,i
COc1ccccc1-c1nc(C#N)c(N2CCN(Cc3ccccc3)CC2)o1,3.1*,12.0,1.02,18.0%,13.0,i
O=C(O)C1CC=CCC1C(=O)N1CCN(c2nc(-c3ccccc3)c3ccccc3n2)CC1 (centres undefined),1.97,2.0,1.03,9.0%,2.0,i
O=C1CSC(=Nc2cc(Cl)ccc2Cl)N1,1.04,13.0,1.07,6.0%,4.0,i
CCn1cc(C(=O)NCCc2ccccc2)c(=O)c2cc(F)c(N3CCN(C)CC3)cc21,1.56,0.0,1.04,4.0%,4.0,i
c1ccc(CCn2nnnc2C(c2cccs2)N2CCOCC2)cc1 (centres undefined),1.05,0.0,1.01,3.0%,25.0*,i
CCN(CC)CCN=C1CCCc2ccccc2N1,1.11,5.0,1.01,4.0%,6.0,i
O=c1oc2cc(O)ccc2c2c1CCCC2,2.12*,9.0,1.11,7.0%,4.0,x
COCc1c(C)cc(C)c(/C=N/O)c1C,1.06,6.0,1.05,4.0%,5.0,i
S=c1[nH]nc(CSc2nc3ccccc3s2)o1,1.03,9.0,1.04,9.0%,15.0,i
Cc1cc(C)n2nc(SCc3cc(=O)n4c(C)cccc4n3)nc2n1,1.06,0.0,1.07,9.0%,28.0*,i
CSc1nc(N)c(C#N)c(-c2ccc(Cl)cc2)c1C#N,1.17,1.0,1.01,4.0%,4.0,i
Cc1ccc2[nH]c(=O)c(CN(Cc3cccnc3)Cc3nnnn3CCN3CCOCC3)cc2c1,1.45,7.0,1.07,4.0%,6.0,i
CCOc1ccc2[nH]c(=O)c(=O)[nH]c2c1,2.17*,16.0,1.07,12.0%,4.0,i
Cn1c(C(=O)O)c(CC(=O)NCc2cccnc2)c2ccccc21,1.06,7.0,0.99,6.0%,12.0,i
CCCc1cc(-c2ccc(O)c(OCC)c2)c(C#N)c(N)n1,1.66,9.0,1.07,4.0%,0.0,i
Cc1ccc(C(c2nnnn2CC2CCCO2)N2CCN(c3cccc(C)c3C)CC2)cc1 (centres undefined),1.12,0.0,0.98,4.0%,13.0,i
CCn1cc(C(=O)NCc2ccco2)c(=O)c2cc(F)c(N3CCN(C(=O)c4ccco4)CC3)cc21,2.38*,3.0,1.01,4.0%,10.0,+[fluoresces]
CC(=O)C(Sc1ccc2nnc(-c3ccc(F)cc3)n2n1)C(C)=O,1.07,11.0,1.11,7.0%,10.0,i
